The source of these data is PubChem BioAssay.

Experiment [1] in a line: antimalarial activity against Dd2 strain (AID 2302;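 active = growth inhibition above 50% at the single 2 µM test dose, taken to imply half-maximal potency below 2 µM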;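 also: 0% = DMSO untreated growth and 100% = chloroquine plus artemisinin killed control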). Conditions: P. falciparum Dd2 in RBCs, LDH growth readout, 72 h; at 2 µM; stronger effect = higher value.
The nature of experiment [2]: human hepatoma cell viability loss – ATP luminescence, cytotoxicity control for P. falciparum antimalarial project, primary screen (AID 2303;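 active = inhibition above 50%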;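 also: 0% = DMSO wells and 100% = digitonin-killed cells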). To be noted: HepG2 viability, 24-48 h, at 10 µM, stronger effect = higher value.
In experiment [3] the target is L-lactate dehydrogenase (Plasmodium falciparum (isolate CDC / Honduras)) (UniProt Q27743). Nature of the experiment: PfLDH activity inhibition – cell lysate, 3D7 strain, counter-screen for P. falciparum growth inhibition project (AID 2304).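 Also: 0% = vehicle and 100% = reference inhibitor.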 Conditions: P. falciparum 3D7 crude extract, LDH APAD/NBT absorbance; at 2 µM; stronger effect = higher value.
A short description of experiment [4]: inhibition of 3D7 malaria parasite growth – strain 3D7 (AID 2306).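 Also: 0% = DMSO wells and 100% = chloroquine plus artemisinin control wells.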 To be noted: P. falciparum 3D7 erythrocytic growth, LDH absorbance, 72 h; at 2 µM; stronger effect = higher value.
The target of experiment [5] is Calcium-dependent protein kinase 1 (Plasmodium falciparum (isolate 3D7)) (UniProt P62344). In words: PfCDPK1 kinase inhibitors, biochemical, TCAMS library (AID 1159585; cut-off not given, nearly all actives have IC50 up to about 0.98 µM;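 also: inhibitors leave more ATP so luminescence rises with inhibition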). To be noted: recombinant PfCDPK1, Kinase-Glo ATP depletion luminescence.
For experiment [6], the target named is Plasmodium falciparum protein kinase 6 (PK6, PF3D7_1337100) (UniProt Q8IDW1). In words: PfPK6 kinase inhibitors, biochemical, TCAMS library (AID 1159586). Conditions: recombinant PfPK6, Kinase-Glo ATP depletion luminescence.
Experiment [7] deals with Protein kinase 7 (PK7), Plasmodium falciparum 3D7 (PF3D7_0213400) (UniProt Q7YTF7). Nature of the experiment: inhibition of Plasmodium PK7 catalytic activity – biochemical, TCAMS antimalarial set, Kinase-Glo luminescence (AID 1159587). Conditions: recombinant PfPK7, Kinase-Glo ATP depletion luminescence.
In experiment [8] the target is Calcium-dependent protein kinase 4 (Plasmodium falciparum (isolate 3D7)) (UniProt Q8IBS5). Nature of the experiment: PfCDPK4 kinase inhibitors, biochemical, TCAMS library (AID 1159588; cut-off not given, nearly all actives have IC50 up to about 0.91 µM). To be noted: recombinant PfCDPK4, Kinase-Glo ATP depletion luminescence.

A number with no mark means an inactive call. For some of these results: Entries with a potency or affinity are not part of this list. Active and inactive are the calls of the source. Unless noted, no rule for the calls is given here.

Sequence of L-lactate dehydrogenase (Plasmodium falciparum (isolate CDC / Honduras)) (Q27743 whole entry, looked up): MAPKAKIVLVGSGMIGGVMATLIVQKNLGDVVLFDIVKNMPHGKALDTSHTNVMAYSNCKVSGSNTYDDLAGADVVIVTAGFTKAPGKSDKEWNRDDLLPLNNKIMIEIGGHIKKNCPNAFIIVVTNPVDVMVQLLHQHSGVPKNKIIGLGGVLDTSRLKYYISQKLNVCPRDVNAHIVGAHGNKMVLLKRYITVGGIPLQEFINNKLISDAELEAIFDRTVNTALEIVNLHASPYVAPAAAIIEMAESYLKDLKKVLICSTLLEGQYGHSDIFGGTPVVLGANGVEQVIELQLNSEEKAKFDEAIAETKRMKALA
Sequence of Calcium-dependent protein kinase 4 (Plasmodium falciparum (isolate 3D7)) (Q8IBS5 whole entry, looked up): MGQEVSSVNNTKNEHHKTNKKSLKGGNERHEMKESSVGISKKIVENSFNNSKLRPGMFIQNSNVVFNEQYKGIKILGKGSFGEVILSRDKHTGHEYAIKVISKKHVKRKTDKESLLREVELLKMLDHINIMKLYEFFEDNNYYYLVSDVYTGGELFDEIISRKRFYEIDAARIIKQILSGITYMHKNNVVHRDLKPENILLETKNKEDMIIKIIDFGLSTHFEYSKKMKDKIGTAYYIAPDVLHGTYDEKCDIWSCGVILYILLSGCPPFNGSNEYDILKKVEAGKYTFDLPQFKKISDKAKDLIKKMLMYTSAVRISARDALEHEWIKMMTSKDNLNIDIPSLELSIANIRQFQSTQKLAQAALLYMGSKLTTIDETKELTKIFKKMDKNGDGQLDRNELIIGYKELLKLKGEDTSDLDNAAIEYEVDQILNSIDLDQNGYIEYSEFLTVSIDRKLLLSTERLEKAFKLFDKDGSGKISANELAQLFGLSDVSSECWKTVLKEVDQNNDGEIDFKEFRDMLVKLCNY
Sequence of Calcium-dependent protein kinase 1 (Plasmodium falciparum (isolate 3D7)) (P62344 whole entry, looked up): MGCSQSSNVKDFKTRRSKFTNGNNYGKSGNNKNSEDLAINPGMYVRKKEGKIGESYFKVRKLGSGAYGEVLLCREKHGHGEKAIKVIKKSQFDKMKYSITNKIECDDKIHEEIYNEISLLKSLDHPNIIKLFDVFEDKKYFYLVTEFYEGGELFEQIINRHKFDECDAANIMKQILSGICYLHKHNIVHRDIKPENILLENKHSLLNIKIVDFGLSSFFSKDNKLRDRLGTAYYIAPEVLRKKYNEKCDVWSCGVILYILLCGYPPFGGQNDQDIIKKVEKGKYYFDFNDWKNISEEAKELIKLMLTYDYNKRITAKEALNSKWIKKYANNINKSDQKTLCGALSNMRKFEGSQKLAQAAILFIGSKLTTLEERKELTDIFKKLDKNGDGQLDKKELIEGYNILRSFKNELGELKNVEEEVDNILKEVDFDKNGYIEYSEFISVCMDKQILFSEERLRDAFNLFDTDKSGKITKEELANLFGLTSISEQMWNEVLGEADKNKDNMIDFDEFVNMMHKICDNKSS
Sequence of Plasmodium falciparum protein kinase 6 (PK6, PF3D7_1337100) (Q8IDW1 1-305): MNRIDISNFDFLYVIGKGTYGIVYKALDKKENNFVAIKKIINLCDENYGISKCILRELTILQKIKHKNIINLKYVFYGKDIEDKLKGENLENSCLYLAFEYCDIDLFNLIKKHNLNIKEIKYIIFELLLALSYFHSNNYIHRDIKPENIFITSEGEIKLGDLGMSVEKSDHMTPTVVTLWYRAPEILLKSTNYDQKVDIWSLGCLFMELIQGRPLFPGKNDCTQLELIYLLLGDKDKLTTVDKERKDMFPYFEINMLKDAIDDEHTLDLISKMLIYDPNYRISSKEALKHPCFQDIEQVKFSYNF
Sequence of Protein kinase 7 (PK7), Plasmodium falciparum 3D7 (PF3D7_0213400) (Q7YTF7 1-343): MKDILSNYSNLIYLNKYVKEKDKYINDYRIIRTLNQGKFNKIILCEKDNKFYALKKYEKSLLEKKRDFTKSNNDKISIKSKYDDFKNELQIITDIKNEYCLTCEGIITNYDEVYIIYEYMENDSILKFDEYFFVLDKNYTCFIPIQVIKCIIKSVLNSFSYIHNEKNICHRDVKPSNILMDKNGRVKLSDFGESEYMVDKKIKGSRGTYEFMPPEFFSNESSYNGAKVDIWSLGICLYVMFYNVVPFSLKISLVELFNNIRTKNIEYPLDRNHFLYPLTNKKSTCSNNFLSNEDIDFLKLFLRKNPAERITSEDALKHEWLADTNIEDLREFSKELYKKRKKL

With `Cc1cccc2[nH]c(-c3cccc(-c4cccc(NC(=O)Nc5ccc(Cl)c(Cl)c5)c4)c3)nc12`, the values for the growth inhibition in experiment [1] and in experiment [4] were 96% (active) and 101% (active), respectively. For the same compound, the inhibition was 24% in experiment [2] and 1% in experiment [3]. The outcome in experiment [5], in experiment [6], in experiment [7] and in experiment [8] was inactive.

Take `O=C(NCCCCCN1CCC(c2c[nH]c3ccccc23)CC1)Nc1cccc(Cl)c1`: the growth inhibition in experiment [1] is 0%; in experiment [4] it was 86% (active). The inhibition in experiment [2] was 36%; in experiment [3] it was -1%. Further, the result in experiment [5], in experiment [6], in experiment [7] and in experiment [8] was inactive.

`CC(=NN=C(N)N)c1ccc2c(ccc3ccccc32)c1`: the growth inhibition in experiment [1] is 15%; in experiment [4], 100% (active). Further, the inhibition in experiment [2] is 47%; in experiment [3], 8%. Also, the result in experiment [5], in experiment [6], in experiment [7] and in experiment [8] was inactive.

For `C[C@H](NC(=O)C1CCCC1)C(=O)Nc1ccc(-c2ccc(-c3nc4ccc(C(F)(F)F)cc4[nH]3)cc2)cc1`, the growth inhibition is 70% (active) in experiment [1] and 99% (active) in experiment [4]. Besides, the inhibition was 34% in experiment [2] and -4% in experiment [3]. The result in experiment [5], in experiment [6], in experiment [7] and in experiment [8] was inactive.

For `O=C(Nc1ccc(Cl)cc1)c1ccc(CN2CCCN(Cc3ccsc3)CC2)cc1`, the results for the growth inhibition in experiment [1] and in experiment [4] were 1% and 88% (active), respectively. Further, the inhibition was 48% in experiment [2] and 4% in experiment [3]. The result in experiment [5], in experiment [6], in experiment [7] and in experiment [8] was inactive.

As to `CC(C)CCN=C(N)Nc1ccc(OCCCOc2ccc(NC(N)=NCCC(C)C)cc2)cc1`, the results for the growth inhibition in experiment [1] and in experiment [4] were 95% (active) and 100% (active), respectively. Besides, the inhibition in experiment [2] is 0%; in experiment [3], -3%. Further, the result in experiment [5], in experiment [6], in experiment [7] and in experiment [8] was inactive.

On to `N#Cc1ccc(N2CCN(Cc3cccc(-c4cccc(-c5nc6ccc(F)cc6[nH]5)c4)c3)CC2)nc1`, for which the growth inhibition in experiment [1] was 52% (active); in experiment [4] it was 90% (active). The inhibition in experiment [2] is 26%; in experiment [3] it was 3%. Moreover, the result in experiment [5], in experiment [6], in experiment [7] and in experiment [8] was inactive.

Consider `Cc1cccc(Cl)c1S(=O)(=O)Nc1cccc(CCN2CCC(N3CCCCC3)CC2)c1`, for which the values for the growth inhibition in experiment [1] and in experiment [4] were 18% and 91% (active), respectively. For the same compound, the inhibition was 34% in experiment [2] and 2% in experiment [3]. Moreover, the outcome in experiment [5], in experiment [6], in experiment [7] and in experiment [8] was inactive.

For the compound `Cc1cc2ncn(-c3nccc(NCc4ccc(F)c(C)c4)n3)c2cc1C`, the growth inhibition in experiment [1] was 82% (active); in experiment [4] it was 90% (active). Also, the inhibition is 10% in experiment [2] and -3% in experiment [3]. For the same compound, the result in experiment [5], in experiment [6], in experiment [7] and in experiment [8] was inactive.

In the case of `COc1ccc2ncc(F)c([C@H](O)CN3CCC(NCc4cc5c(cn4)OCCO5)CC3)c2c1`, the growth inhibition in experiment [1] was 97% (active); in experiment [4] it was 101% (active). The inhibition in experiment [2] was 5%; in experiment [3], 7%. Besides, the outcome in experiment [5], in experiment [6], in experiment [7] and in experiment [8] was inactive.

Turning to `CCOC(=O)c1ccc(-n2c(C)cc(C=C3SC(=Nc4ccccc4)N(C4CCCC4)C3=O)c2C)cc1`, the growth inhibition in experiment [1] was 61% (active); in experiment [4], 98% (active). Further, the inhibition in experiment [2] was 2%; in experiment [3], 0%. For the same compound, the outcome in experiment [5], in experiment [6], in experiment [7] and in experiment [8] was inactive.

For `O=C(NC(=S)NCc1ccncc1)c1ccccc1`, the growth inhibition in experiment [1] was -3%; in experiment [4], 94% (active). For the same compound, the inhibition in experiment [2] was -7%; in experiment [3], 1%. Moreover, the result in experiment [5], in experiment [6], in experiment [7] and in experiment [8] was inactive.

Turning to `O=C(NCc1cccc(C(F)(F)F)c1)C1CCCN(C(=O)c2ccc(O)c(-c3ccc(Cl)c(Cl)c3)c2)C1` (stereo not given), the results for the growth inhibition in experiment [1] and in experiment [4] were 32% and 94% (active), respectively. Also, the inhibition in experiment [2] was 1%; in experiment [3] it was 6%. The result in experiment [5], in experiment [6], in experiment [7] and in experiment [8] was inactive.

Take `FC(F)(F)Oc1ccc(Nc2cc(-c3ccncc3)nc(-c3cccnc3)n2)cc1`: the growth inhibition was 52% (active) in experiment [1] and 94% (active) in experiment [4]. For the same compound, the inhibition in experiment [2] was 24%; in experiment [3] it was 0%. Moreover, the result in experiment [5], in experiment [6], in experiment [7] and in experiment [8] was inactive.

With `Cc1c(Cl)ccc2sc(N3CCN(C(=O)c4ccc([N+](=O)[O-])o4)CC3)nc12`, the growth inhibition was 93% (active) in experiment [1] and 96% (active) in experiment [4]. Further, the inhibition was -2% in experiment [2] and 3% in experiment [3]. The result in experiment [5], in experiment [6], in experiment [7] and in experiment [8] was inactive.

On to `Cc1cccc2[nH]c(-c3cccc(-c4ccc(C(=O)NCc5nccn5C)cc4)c3)nc12`, for which the growth inhibition in experiment [1] was 9%; in experiment [4] it was 100% (active). For the same compound, the inhibition in experiment [2] is 18%; in experiment [3] it was 1%. The result in experiment [5], in experiment [6], in experiment [7] and in experiment [8] was inactive.

Consider `O=C(Nc1cccc(-c2nn3ccccc3c2-c2ccnc(Nc3cccc(N4CCCC4=O)c3)n2)c1)c1cc(F)ccc1F`, for which the results for the growth inhibition in experiment [1] and in experiment [4] were 51% (active) and 99% (active), respectively. Besides, the figures for the inhibition in experiment [2] and in experiment [3] were 59% (active) and 3%, respectively. In addition, the outcome in experiment [5], in experiment [6], in experiment [7] and in experiment [8] was inactive.

For the compound `CC(C)CN(C)Cc1ccc(-c2ccc(-c3nc4ccccc4[nH]3)s2)cc1`, the growth inhibition is 76% (active) in experiment [1] and 97% (active) in experiment [4]. The inhibition was 8% in experiment [2] and 2% in experiment [3]. Also, the outcome in experiment [5], in experiment [6], in experiment [7] and in experiment [8] was inactive.

For `COc1ccc(NC(=O)N2CCc3ccc(OCCN(C(C)C)C(C)C)cc32)cc1C(F)(F)F`, the results for the growth inhibition in experiment [1] and in experiment [4] were 6% and 90% (active), respectively. The inhibition in experiment [2] was -1%; in experiment [3] it was -2%. For the same compound, the outcome in experiment [5], in experiment [6], in experiment [7] and in experiment [8] was inactive.

For the compound `COc1cccc(Nc2nc(NCCO)c3ccccc3n2)c1`, the growth inhibition in experiment [1] is 88% (active); in experiment [4], 99% (active). For the same compound, the inhibition in experiment [2] is 1%; in experiment [3], -6%. Further, the result in experiment [5], in experiment [6], in experiment [7] and in experiment [8] was inactive.
